Hits are enriched below; roughly 3.7% of the tested compounds scored in any of these assays.
BoNT-F LC inh: blocks Botulinum neurotoxin F light chain protease. Multiplex microsphere protease cleavage assay, flow cytometry. inhibition, % at 10 µM. hit rate 0.22% among 360,000; in the data active = inhibition above about 35%, passing the limit was not always enough; inconclusive = no clear call, values can overlap the other calls; note: plate controls were buffer without enzyme for full effect and enzyme alone for no effect
Anthrax LF inh2: inhibitors of Bacillus anthracis lethal factor protease; P15917; multiplex microsphere protease cleavage assay, LF; inhibition, % at 10 µM; hit rate 0.12% among 360,000; AID 588501; note: plate controls were buffer without enzyme for full effect and enzyme alone for no effect
BJeLR viability: kills HRASV12-expressing BJeLR cells; hit rate 0.17% among 300,000; BJeLR (HRASV12) viability, CellTiter-Glo ATP luminescence, 48 h; inhibition, % (no concentration beside the values); in the data active = inhibition above about 50%; inconclusive = no clear call, values can overlap the other calls
Autofluor counter: compound fluorescence in toxin protease inhibitor counterscreen. compound autofluorescence counterscreen, microsphere flow cytometry; stronger effect = higher value. fluorescence intensity (concentration not given with the values). hit rate 3.1% among 360,000; in the data active = fluorescence intensity above about 16000; inconclusive = no clear call, values can overlap the other calls
Vc quorum ag: quorum light induction in luxS cqsA deficient V. cholerae | V. cholerae BH1578 lux reporter, luminescence, 6 h | activation, % at 18.7 µM | hit rate 0.16% among 350,000 | AID 588436; in the data active = activation mostly above about 9.7%, no sharp cut-off; inconclusive = no clear call, values can overlap the other calls; inactive = mostly below about 3.7%
BoNT-A LC inh2: BoNT A light chain protease inhibition | multiplex microsphere protease substrate cleavage, flow cytometry | inhibition, % at 10 µM | hit rate 0.17% among 360,000; note: plate controls were buffer without enzyme for full effect and enzyme alone for no effect
Active calls of the source: *; i = inactive; ? = inconclusive; · = not tested or not shown; ! = a repeat was not active. Cut-off read from the data, not from the text of the source, unless noted: active = inhibition above about 30%; inconclusive = no clear call, values can overlap the other calls; inactive = below that.

SMILES	BoNT-F LC inh	Anthrax LF inh2	BJeLR viability	Autofluor counter	Vc quorum ag	BoNT-A LC inh2
O=C(Nc1cccc2nsnc12)c1cccs1	4	0	-10	21640*!	-2	2
COCCN(CCOC)Cc1cc(=O)oc2ccccc12	-4	2	·	5990	·	0
CC1Oc2ccccc2N(CC(=O)NCCc2ccccc2)C1=O (stereo not drawn)	-11	1	-4	26874*	1	-11
N#CC(c1ccccn1)(c1ncc(C(F)(F)F)cc1Cl)N1CCOCC1 (stereo not drawn)	1	-7	0	22287*	-2	?
CCC(C)(C(=O)NC1CCCCC1)N(C(=O)c1cnccn1)c1c(C)n(C)n(-c2ccccc2)c1=O (stereo not drawn)	-2	0	-16	21469*	-1	?
Cc1cc(Cl)c(OCCCNCc2ccccc2)c(Br)c1	-23	-9	-3	6234	0	-1
CCOC(=O)N(CC)c1ccc(C(O)(C(=O)OCC)C(F)(F)F)cc1 (stereo not drawn)	-24	0	0	4818	i	-1
CCOC(=O)C1(C)CCCN(C(=O)c2cc(C#N)cs2)C1 (stereo not drawn)	0	2	·	3703	i	0
CC(C)(C)CC(C)(C)NC(=S)Nc1ccc2nc(-c3ccccn3)c(-c3ccccn3)nc2c1	18	18	-2	6947	0	42*
O=C(OCc1cn([C@H]2C[C@H](c3ccc(Cl)cc3)N(C(=O)c3cccs3)C[C@@H]2O)nn1)c1ccccc1	-8	-4	·	3556	-1	-1
Cc1c(OCc2nn[nH]n2)ccc2c3c(c(=O)oc12)CCC(C)C3 (stereo not drawn)	-1	-10	9	22299*	i	?
Cc1ccc(/C(N)=N/OC(=O)N2c3ccccc3Sc3ccccc32)cc1	-18	-4	-6	3427	-1	-1
CN(c1ccc(C(=O)NCc2ccc3c(c2)OCO3)cc1)S(=O)(=O)c1ccccc1	-6	1	1	4881	-1	-2
S=C1CSc2ccccc2N1	-4	-8	22	3215	0	0
O=C(Nc1cccc(C(F)(F)F)c1)Nc1nnc([C@@H]2C[C@H](O)[C@@H](CO)O2)s1	1	2	·	3363	-3	0
O=C(CN1C(=O)c2ccccc2C1=O)c1ccccc1	-3	-2	-5	2760	i	-1
COc1ccccc1NC(=O)CN1CCN(Cc2ccccc2)CC1	-5	-5	-1	16872*	i	-2
COc1nc2ccccc2c(=O)n1-c1ccc(Cl)cc1	-14	-1	-22	2734	0	-2
Cn1c(-c2ccc(F)cc2)cnc1NCc1ccc(F)cc1	-3	1	-8	3782	3	1
O=C1C(C=NCCCN2CCCC2=O)=C(O)c2ccccc21	0	-2	8	19393*	-2	1
CCCCN(C(=O)C1CCCO1)c1c(N)n(CCC)c(=O)[nH]c1=O (stereo not drawn)	1	2	·	3590	-6	0
C#CCOc1ccc(CNC[C@H]2O[C@@H](n3ccc(N)nc3=O)[C@H](O)[C@@H]2O)cc1	-6	4	·	3319	-1	0
COC[C@H]1CCCN1c1ccc2c(c1)O[C@H](COCc1ccccc1)CN([C@H](C)c1ccccc1)S2(=O)=O	3	4	·	6324	·	0
Cc1ccccc1NC(=O)/C(C#N)=C\c1cccnc1	-6	0	4	17365*	0	?
CCN(CC)CC(C)OC(=O)c1cc(OC)c(OC)c(OC)c1 (stereo not drawn)	4	-1	9	19405*	2	?
SMILES	BoNT-F LC inh	Anthrax LF inh2	BJeLR viability	Autofluor counter	Vc quorum ag	BoNT-A LC inh2
N#Cc1ccc(NC(=O)COC(=O)c2cccc(S(=O)(=O)N3CCCC3)c2)cc1	1	-6	·	3869	-5	0
CC1(C(=O)NC2CCCC2)CCC(=O)N1Cc1ccc2c(c1)OCO2 (stereo not drawn)	-7	-3	12	25159*	0	-4
Cc1ncsc1C(=O)Nc1nc2c(s1)CC(C)CC2 (stereo not drawn)	-2	-6	9	16464*	-1	-1
Cc1ccc(C(=O)N2CCSCC2)cc1	0	-3	-4	20353*	0	1
OCCNCCCOc1ccc(Cl)cc1Br	-1	-4	-3	22475*	i	0
Cc1ccc(C(=O)CSc2nnc(COc3cc(C)cc(C)c3)o2)cc1	·	·	-2	·	0	·
CCNC(=O)C1(C)CCN(C(=O)c2ccc(C(F)(F)F)cc2)C1 (stereo not drawn)	2	-3	·	3949	i	0
CC1Oc2ccccc2N(Cc2ccccc2Cl)C1=O (stereo not drawn)	-2	-2	14	23481*	-2	-1
CC(C)CC1C(=O)N(Cc2cn(Cc3ccco3)nn2)CCS(=O)(=O)N1Cc1ccc(-c2ccc(F)cc2)cc1 (stereo not drawn)	3	-4	·	3789	1	0
COc1ccc(NC(=O)C(CC(=O)O)Cc2ccc(Br)cc2)cc1 (stereo not drawn)	?	16	7	3959	0	-3
CCN1C(=O)C(Cc2nc3ccccc3c(=O)n2-c2ccccc2)c2ccccc21 (stereo not drawn)	4	-2	6	19070*	2	?
O/N=C(/CCc1ccccc1)C1(O)CCCCC1	5	2	5	7896	i	1
Cc1ccc(NC(=O)c2sccc2SCc2cccc(C(F)(F)F)c2)cc1	-12	-5	2	22569*	i	-7
CC1CCN(S(=O)(=O)c2ccc(NC(=O)Cn3nnc(-c4ccccc4)n3)cc2)CC1	0	-10	0	19646*	i	1
CCOC(=O)c1sc(NC(=O)CSc2n[nH]c(-c3ccc(Cl)cc3Cl)n2)c(C#N)c1C	-2	0	5	23279*	i	?
C=CCn1c(O)c(C(CC)=NC2CC2)c(=O)[nH]c1=O	0	0	-7	16830*	-4	-1
O=C1CCCC(O)=C1C1C2=C(CCCC2=O)Oc2ccccc21 (stereo not drawn)	5	-1	-5	21293*	i	?
CCCCN(CCCC)C1=Nc2ccccc2N/C1=C(/C#N)C(=O)OCC	34	40*	3	2940	0	65*
C=C(C)[C@@H]1C2=CC(C(=O)OC)=C(C[C@H](C(=C)C)[C@H]3O[C@H]3C3=C[C@H]1OC3=O)O2	4	7	·	4870	-1	0
CC(C)CCC(CCN1CCOCC1)c1ccc2c(c1)OCO2 (stereo not drawn)	0	-2	-4	20867*	i	-1
COc1ccc(NC(=S)NCc2ccc3c(c2)cc(C)n3C)cc1	-135	-120	-4	1884	0	25
O=C(Nc1nc2ccccc2s1)c1cccc(S(=O)(=O)N2CCc3ccccc32)c1	-7	-6	3	5120	0	-1
COC[C@H]1CCCN1[C@H]1CS(=O)(=O)N[C@@H]1COCc1ccccc1	-2	0	·	6785	·	0
CCN(CC)C(=O)CN(C#N)c1nc(OC)nc(N(C)C)n1	-5	0	6	9104	i	1

Assay outcomes: PubChem, several laboratories
